Measured values: PubChem BioAssay AID1159580 (chemical genetic matrix, 2015)
“And” between values parts separate entries of the source, which are not always exact repeats. Equal values may be shown once. Screen size: about 5,500 compounds; about 2,000 (36%) were called active. Another 18% or so got no clear call; they are omitted. Cut-off read from the data, not from the text of the source: active = normalized growth mostly below about 0.91 (no sharp cut-off); inconclusive = no clear call, values can overlap the other calls; inactive = mostly above about 0.92. The list shows a part of the results.

Test: chemical genetic growth profiling, strain panel (AID 1159580);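 note: tested at 20 µM; growth read once vehicle control cultures reached saturation at 30 °C; 1 = growth at the plate median or of vehicle wells; lower values mean less growth of the strain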
Conditions: S. cerevisiae deletion strains, growth OD

Measured: normalized growth

CN(C)CCCN1c2ccccc2CCc2ccc(Cl)cc21
0.876 (active) and 1 (inactive): locus YHR030C, strain SLT2, stronger effect = lower value
active: locus YAL021C, strain ccr4, stronger effect = lower value 0.899 | locus YAL026C, strain drs2, stronger effect = lower value 0.77 | locus YBR021W, strain FUR4, stronger effect = lower value 0.561 | locus YDL035C, strain GPR1, stronger effect = lower value 0.824 | locus YDL074C, strain BRE1, stronger effect = lower value 0.674 | locus YDL134C, strain PPH21, stronger effect = lower value 0.812 | locus YDR137W, strain rgp1, stronger effect = lower value 1.21 [resistant] | locus YDR162C, strain NBP2, stronger effect = lower value 0.725 | locus YDR388W, stronger effect = lower value 0.825 | locus YFR010W, strain ubp6, stronger effect = lower value 0.882 | locus YGR135W, strain pre9, stronger effect = lower value 0.784 | locus YGR252W, strain gcn5, stronger effect = lower value 0.527 | locus YHR027C, strain rpn1, stronger effect = lower value 0.915 | locus YIL066C, strain RNR3, stronger effect = lower value 0.836
0.696 (active) and 0.99 (inactive): locus YJL095W, strain BCK1, stronger effect = lower value
inactive: locus YAL013W, strain DEP1, stronger effect = lower value 0.92 and 0.962 | locus YAL030W, strain snc1, stronger effect = lower value 1 | locus YAL040C, strain CLN3, stronger effect = lower value 1.02 | locus YBL061C, strain skt5, stronger effect = lower value 1.01 | locus YBR009C, strain hhf1, stronger effect = lower value 0.944 | locus YBR023C, strain chs3, stronger effect = lower value 1.01 | locus YBR171W, strain sec66, stronger effect = lower value 0.99 | locus YBR229C, strain ROT2, stronger effect = lower value 0.975 | locus YBR231C, strain swc5, stronger effect = lower value 1.01 | locus YBR279W, strain paf1, stronger effect = lower value 0.996 | locus YCL011C, strain gbp2, stronger effect = lower value 0.984 | locus YCL016C, strain dcc1, stronger effect = lower value 0.994 | locus YCL029C, strain bik1, stronger effect = lower value 1 | locus YCL061C, strain MRC1 (second series), stronger effect = lower value 0.999 | locus YCL061C, strain MRC1, stronger effect = lower value 1 | locus YCL069W, strain vba3, stronger effect = lower value 1 | locus YCR088W, strain abp1, stronger effect = lower value 1 | locus YDL005C, strain med2, stronger effect = lower value 1.03 | locus YDL040C, strain nat1, stronger effect = lower value 0.998 | locus YDL101C, strain DUN1, stronger effect = lower value 0.977 | locus YDL185W, strain tfp1, stronger effect = lower value 0.984 | locus YDL192W, strain arf1, stronger effect = lower value 0.933 | locus YDR001C, strain nth1, stronger effect = lower value 1.01 | locus YDR069C, strain doa4, stronger effect = lower value 0.919 | locus YDR101C, strain arx1, stronger effect = lower value 1 | locus YDR150W, strain NUM1, stronger effect = lower value 1.01 | locus YDR159W, strain sac3, stronger effect = lower value 1.04 | locus YDR195W, strain ref2 1.07 | locus YDR297W, strain sur2, stronger effect = lower value 1.01 | locus YDR318W, strain mcm21, stronger effect = lower value 0.978 | locus YDR334W, strain swr1, stronger effect = lower value 1.01 | locus YDR335W, strain msn5, stronger effect = lower value 1 | locus YDR392W, strain spt3, stronger effect = lower value 0.93 | locus YDR502C, strain sam2, stronger effect = lower value 0.963 | locus YEL003W, strain gim4, stronger effect = lower value 0.984 | locus YEL037C, strain rad23, stronger effect = lower value 1 | locus YEL061C, strain CIN8 (second series), stronger effect = lower value 1.01 | locus YEL061C, strain CIN8, stronger effect = lower value 0.99 | locus YER002W, strain NOP16, stronger effect = lower value 1.08 | locus YER015W, strain faa2, stronger effect = lower value 0.972 | locus YER016W, strain bim1, stronger effect = lower value 1 | locus YER110C, stronger effect = lower value 0.999 | locus YER111C, strain swi4, stronger effect = lower value 0.994 | locus YER155C, strain BEM2 (second series), stronger effect = lower value 1.01 | locus YER155C, strain BEM2, stronger effect = lower value 1 | locus YER167W, strain BCK2, stronger effect = lower value 0.952 | locus YGL078C, strain dbp3, stronger effect = lower value 0.989 | locus YGL086W, strain mad1, stronger effect = lower value 0.967 | locus YGL167C, strain pmr1, stronger effect = lower value 1 | locus YGL173C, strain kem1, stronger effect = lower value 0.967 | locus YGL227W, strain vid30, stronger effect = lower value 0.993 | locus YGL240W, strain doc1, stronger effect = lower value 1 | locus YGL248W, strain PDE1, stronger effect = lower value 0.917 | locus YGL253W, strain hxk2, stronger effect = lower value 0.971 | locus YHR013C, strain ard1, stronger effect = lower value 0.852 | locus YHR079C, strain IRE1 (second series), stronger effect = lower value 0.992 | locus YHR079C, strain IRE1, stronger effect = lower value 0.981 | locus YHR094C, strain hxt1, stronger effect = lower value 0.993 | locus YHR129C, strain ARP1, stronger effect = lower value 0.986 | locus YHR142W, strain chs7, stronger effect = lower value 0.977 | locus YHR200W, strain rpn10, stronger effect = lower value 0.998 | locus YIL073C, strain SPO22, stronger effect = lower value 0.79 | locus YIL125W, strain kgd1, stronger effect = lower value 0.993 | locus YIR030C, strain dcg1, stronger effect = lower value 0.995 | locus YJL092W, strain hpr5, stronger effect = lower value 1.01 | locus YJL095W, strain BCK1 (second series), stronger effect = lower value 0.997 | locus YJL115W, strain asf1, stronger effect = lower value 0.997 | locus YJL129C, strain trk1, stronger effect = lower value 1.02 | locus YJL134W, strain LCB3, stronger effect = lower value 0.991 | locus YJL154C, strain vps35, stronger effect = lower value 1 | locus YJL164C, strain tpk1, stronger effect = lower value 0.993 | locus YJL166W, strain qcr8, stronger effect = lower value 0.957 | locus YJL168C, strain set2, stronger effect = lower value 0.993 | locus YJL187C, strain SWE1 (second series), stronger effect = lower value 0.887 | locus YJL187C, strain SWE1, stronger effect = lower value 1 | locus YJR043C, strain POL32, stronger effect = lower value 1.01
